The structures appear in SMILES notation. Among all 52,000 compounds or so, about 1,700 (3.3%) were called active. The sample holds actives, similar compounds and a random draw of the others, so the mix is not that of the screen. Unmarked numbers belong to inactive results. Cut-off read from the data, not from the text of the source: active = survival mostly below about 52% (no sharp cut-off); inactive = mostly above about 56%.

For this assay, the system named is Wild type. Put plainly: growth inhibition of S. aureus wild type versus tarO mutant, primary screen, teichoic acid synthesis inhibitors, RN4220, OD600 (AID 463173). As to conditions: S. aureus RN4220 wild type/DeltatarO growth, OD600, 18 h, active compounds read low, screened at 18.75 µg/mL (by protocol).
With `Cc1ccc(-c2c(CN3CCN(c4cccc(C)c4)C(C)C3)csc2C)cc1` (centres undefined), the survival is 90%.
For `Cn1nnc2c(N3CCN(c4ccc(F)cc4)CC3)ncnc21` the value was 80%; for `O=C(NCc1ccccn1)c1cc2n(n1)C(C(F)(F)F)CC(c1ccco1)N2` (centres undefined), 108%.
For `O=C(COc1ccc(F)cc1)Nc1cccc(OCc2cc(=O)n3ccccc3n2)c1` the value was 73%; for `Cc1ccc2cccc(NC(=O)C(C)Oc3ccc(Cl)cc3Cl)c2n1` (centres undefined), -9% (active).
The figure for `Cc1nn(C)c(C)c1CCNC(=O)Nc1cccc(Cl)c1C` is 63%.
`Cc1cc(C)cc(NC(=O)CSc2oc(-c3cccs3)nc2S(=O)(=O)c2ccc(Br)cc2)c1`: the survival is 75%.
For `O=C(CSc1c2c(nc3ccc(Cl)cc13)CCCC2)N1CCCCC1` the value was 29%; for `CCOC(=O)c1sc2ncn(CC(=O)Nc3ccc(N(C)C)cc3)c(=O)c2c1C`, 89%.
Take `COc1ccccc1NC(=O)CN(C)S(=O)(=O)c1cccc2cccnc12`: the survival was 117%.
For `O=C(Nc1ccc(F)cc1)Nc1csc2c1CCCC2` the value was 12%.
For `COc1cc(CNc2ccc3c(c2)ncn3C(C)C)cc(OC)c1OC` the value was 66%.
For the compound `COC(=O)c1c(-c2cccs2)csc1NC(=O)c1cc(OC)c(OC)c(OC)c1`, the survival is 76%.
For `Cc1cc(-n2c(C)nc3ccccc3c2=O)ccc1NC(=O)c1ccc(C)c([N+](=O)[O-])c1` the value was 10% (active); for `O=C(Cn1cnc2nc3c(cc2c1=O)CCCC3)Nc1ccc(F)cc1Cl`, 72%.
For `COC(=O)c1ccc(NS(=O)(=O)c2ccc3[nH]c4c(c3c2)CCCC4)cc1` the value was 1% (active); for `CC(C)(C)C1CCc2c(sc(NC(=O)c3ccc(Cl)cc3)c2C(=O)NCc2ccco2)C1` (centres undefined), 95%.
The figure for `Cc1ccc(-n2ncc(C(=O)NCc3ccccc3C)c2-n2cccc2)cc1` is 88%; for `CC(C)(C)C(=O)Nc1ccc2nc(SCCOc3ccccc3Cl)sc2c1` it is 99%; for `Cc1ccccc1CNS(=O)(=O)c1csc(C(N)=O)c1` it is 128%.
In the case of `COc1ccc(CNC(=O)C(CC(C)C)N2Cc3ccccc3C2=O)cc1` (centres undefined), the survival is 134%.
Regarding `CCCn1c2ccccc2c2cnn(CC(=O)N(CCCOC(C)C)Cc3ccco3)c(=O)c21`, the survival is 76%.
`COc1cccc(-c2cc(C(=O)NCc3ccc(F)cc3)no2)c1`: the survival is 71%.
For `CCOc1ccccc1-c1nnc(SCc2ccc(Cl)cc2)o1` the value was -14% (active).
The figure for `O=C(CSC1=Nc2ccccc2N=C(c2ccc(F)cc2)C1)NCc1ccc(F)cc1` is 83%.
For `COc1ccc(CCNC(=O)c2c[nH]n3c(=O)c(Cc4ccccc4Cl)c(C)nc23)cc1OC` the value was 0% (active); for `CCS(=O)(=O)c1oc(-c2ccc(F)cc2)nc1S(=O)(=O)c1ccc(Br)cc1`, -1% (active); for `Cc1ccc(-n2ncc3c(N(C)Cc4ccccc4)ncnc32)cc1`, 85%.
As to `Cc1ccc(COc2ccc3oc(-c4ccccc4)c(C(=O)O)c3c2)cc1`, the survival is 54%.
The figure for `COCCNC(=O)CSc1nc(-c2ccc(C)cc2)nc2c1c(=O)n(C)c(=O)n2C` is 77%.
For `Cc1ccc(NC(=O)C2CC(=O)n3cnnc3N2)cc1Cl` (centres undefined) the value was 105%; for `CCOC(=O)c1c(NC(=O)c2ccc(C)cc2)sc2c1CCCCC2`, -1% (active).
With `CCOC(=O)C1CCN(c2c(C(=O)c3ccc(C)cc3)cnc3ccc(F)cc23)CC1`, the survival was 3% (active).
The figure for `CCOC(=O)c1c(-c2ccccc2)csc1NC(=O)c1cc(-c2ccc(Cl)cc2)on1` is 85%; for `Cc1ccccc1-c1nnc(NC(=O)CC(C)C)s1` it is 116%; for `CC1Cc2cc(S(=O)(=O)CCC(=O)NCc3ccccc3Cl)ccc2N1C(=O)C1CC1` (centres undefined) it is 72%.
For `COc1ccc(OC)c(NC(=O)c2sc3nc4c(cc3c2N)CCCCCC4)c1` the value was 70%.
As to `CCCCN1CC(c2nc3ccccc3n2CCCCOc2cccc(C)c2C)CC1=O` (centres undefined), the survival was -13% (active).
For `CCCN(C(=O)CCn1cnc2onc(-c3ccc(F)cc3)c2c1=O)c1ccccc1C`, the survival is 72%.
The figure for `Cc1c(Cl)cccc1NC(=O)Nc1nnc(N(C)C2CCCCC2)s1` is 111%; for `CCOC(=O)C1CCN(C(=O)c2ccc(-n3ccc4ccccc43)s2)CC1` it is 71%.
The figure for `Cc1ccccc1CNC(=O)c1ccc(CSc2nc3cccnc3n2Cc2ccccc2)cc1` is 47%; for `Cc1ccc(C)c(CSc2nnc3[nH]c(=O)cc(-c4ccccc4)n23)c1` it is 86%; for `COc1cccc(C2CC(=O)Nc3c2ccc(C)c3C)c1OC` (centres undefined) it is 87%.
Turning to `CCOc1ccc(C(=O)NCc2ccc3c(c2)CCN3C(=O)c2ccc(Cl)cc2)cc1`, the survival was 81%.
For `Cc1nc(S(=O)(=O)N2CCN(c3ccccc3F)CC2)cn1C` the value was 121%; for `COc1ccc(CNS(=O)(=O)c2cc3c(cc2C)n(C)c(=O)c(=O)n3C)cc1`, 77%.
Regarding `O=C(CN1CCC(O)(c2ccccc2)CC1)NC1CCCCC1`, the survival is 111%.
For `CCOc1ccc(N(C)C(=O)C2CCN(S(=O)(=O)c3c(C)noc3/C=C/c3ccc(C)cc3)CC2)cc1` the value was 153%.
In the case of `COc1ccc(NC(=O)N(C(C)C)C2CCN(C(C)=O)CC2)c(OC)c1`, the survival was -4% (active).
For the compound `Cc1c(-c2nsc(NC(=O)c3cccc(Cl)c3)n2)nnn1-c1ccccc1C(F)(F)F`, the survival was -6% (active).
The figure for `Cc1cc(C)c(NC(=O)Cn2c(=O)n(CCCCC(=O)NCc3ccccc3Cl)c(=O)c3ccccc32)c(C)c1` is 106%; for `CCOc1ccc(-n2c(SCc3ccc(C(=O)OC)o3)nc3c([nH]c4ccccc43)c2=O)cc1` it is 82%.
For `COc1ccc(CCn2c(=O)[nH]c3cc(C(=O)N4CCN(c5ccccc5)CC4)ccc3c2=O)cc1OC` the value was 102%.
Regarding `O=C(CSc1nc(-c2ccccc2)cc(=O)[nH]1)c1ccccc1`, the survival is 119%.
Consider `O=C(c1cc(-c2ccccc2)on1)N1CCCc2ccccc21`, for which the survival was 114%.
For `COC(=O)c1c(NC(=O)COc2c(C)ccc(C)c2C)sc2c1CCC(C)C2` (centres undefined) the value was 11% (active).
Regarding `O=C1OC(c2ccccc2)=C/C1=C/N1CCOCC1`, the survival is 116%.
With `CCCC(=O)NCCc1nc2ccccc2n1Cc1c(F)cccc1Cl`, the survival was 66%.
On to `CC(C)Oc1ccc(CNC(=O)C2CCN(Cc3cc4ccccc4n3Cc3ccccc3)CC2)cc1`, for which the survival was 93%.
For `CCCCN(CC)C(=O)CSc1nc2n[nH]c(C)c2c(=N)n1-c1cccc(OC)c1` the value was 120%; for `CCC(=O)N1CCc2cc(Br)cc(S(=O)(=O)N3CCC(C(=O)Nc4ccc(OC)cc4)CC3)c21`, 0% (active).
For `Cc1ccc(-n2ncc3c(NCCc4ccccc4)ncnc32)cc1` the value was 76%.
For `CC(=O)Nc1ccc(NC(=O)c2ccc3c(c2)NC(=O)c2ccccc2S3)cc1` the value was 138%; for `O=C(CSc1nnc(-c2ccc(S(=O)(=O)N3CCCC3)cc2)n1CC1CCCO1)NC1CC1` (centres undefined), 108%.
In the case of `C=CCc1c(C)nc(SC)[nH]c1=O`, the survival is 114%.
For `CC(Oc1ccc(/C=C(/C#N)C(=O)N2CCOCC2)cc1)C(=O)O` (centres undefined) the value was 104%.
The figure for `CCc1ccc2ncc3c(-c4ccccc4)nn(-c4ccccc4)c3c2c1` is 7% (active); for `CCCCOc1ccc(CNC(=O)c2cnc3sc(N4CCCCCC4)nn3c2=O)cc1` it is 91%.
The figure for `Cc1ccc(CNS(=O)(=O)c2cc3c(cc2Cl)NC(=O)CO3)o1` is 124%; for `CCC(Sc1nc2ccncc2[nH]1)C(=O)Nc1cc(Cl)ccc1C` (centres undefined) it is 126%; for `Cc1ccccc1-c1nc2scc(CCNC(=O)C(=O)Nc3ccc(F)cc3F)n2n1` it is -4% (active).
`CC1(C)O[C@H]2[C@@H](O1)[C@@H](C(=O)Nc1ccc(F)c(F)c1)O[C@@H]1OC(C)(C)O[C@@H]12`: the survival is 106%.
For `CCc1ccc(NC(=O)N(Cc2cn(CC)c3ccccc23)C2CCCCC2)cc1` the value was 0% (active); for `OCCN(CCO)c1ncnc2c1cnn2-c1ccc(F)cc1`, 1% (active).
For `CCC(=O)N1CCN(c2ccc(NC(=O)c3ccccc3)cc2)CC1` the value was 99%; for `Cc1ccc(C)c(N2CCN(c3nc4ccc(C)cc4nc3-n3nc(C)cc3C)CC2)c1`, 86%.
For the compound `CC1CCCC(C)N1C(=O)c1ccccc1N` (centres undefined), the survival is 108%.
Turning to `Cc1cc(N2CCC(C(=O)N(CC(C)C)CC(C)C)CC2)n2nc(C)c(-c3ccc(Cl)cc3)c2n1`, the survival was 91%.
On to `Cc1cn2c(=O)c(S(=O)(=O)NCCc3ccc(Cl)cc3)c(C)nc2s1`, for which the survival was 88%.
The figure for `CCOC(=O)c1ccc(NC(=O)c2cnc3c(-c4ccc(F)cc4)c(C)nn3c2C)cc1` is 120%; for `Cc1ccc(C(=O)Nc2ccc(-n3c(C)nc4ccccc4c3=O)cc2)cc1[N+](=O)[O-]` it is 121%.
Regarding `Cc1nc(N2CCCC2)c2c(C(=O)N3CCN(c4cc(Cl)ccc4C)CC3)c(C)oc2n1`, the survival was 99%.
The figure for `COc1ccc2c(c1)c1c(c(=O)n(Cc3ccccc3)c(=O)n1Cc1ccccc1)n2C` is -3% (active).
For `Cc1cc(OCC(=O)Nc2ccc(C(=O)OC3CCCCC3)cc2)cc(C)c1Cl` the value was 52%; for `Cc1ccc(C)c(NC(=O)CCc2nc(-c3ccc(C(C)(C)C)cc3)no2)c1`, 109%.
The figure for `CC1C(=O)N2CCCc3cc(S(=O)(=O)N4CCC(C(N)=O)CC4)cc1c32` (centres undefined) is -3% (active); for `Cc1ccc(Cn2c(CNC(=O)c3cccc(C)c3)nc3ccccc32)cc1` it is 107%; for `Cc1cc(C)cc(NC(=O)CCCn2c3ccccc3c(=O)c3ccccc32)c1` it is 69%.
